Neddylation inh = inhibitors of cullin neddylation, primary screen, biochemical, TR-FRET, uHTS, NAE and Ubc12. NEDD8-conjugating enzyme Ubc12 (Homo sapiens) + NEDD8-activating enzyme E1 regulatory …. inhibition, % at 25 µM. 0.58% of 360,000 active; in the data active means inhibition above about 36%
TLR9-MyD88 block = inhibitors of TLR9-MyD88 association in cells, primary screen, cell-based, CHO, BLA complementation, fluorescence. inhibition, % at 4.98 µM. 0.21% of 340,000 active. CCF4 FRET ratio. Toll-like receptor 9 (Homo sapiens) + Myeloid differentiation primary response protein …. AID 504734, 2011;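 active means inhibition above the mean over all tested compounds plus 3 SD, cut at about 21% in these data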;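 further: 0% = DMSO only wells and 100% = clavulanate BLA inhibitor control wells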
NPR1 activator = GC-A stimulated cGMP production enhancers – HEK293 GC-A cells, cGMP TR-FRET, EC30 ANP, primary screen; 0% at EC30 ANP, 100% saturating ANP; activation, % at 10 µM; 0.14% of 370,000 active; AID 1671463, 2021; in the data active means activation above about 40%
NPR2 activator = human GC-B receptor activators, primary screen, HEK293 GC-B cells, cGMP TR-FRET, EC30 CNP; 0% at EC30 CNP, 100% saturating CNP; 0.11% of 370,000 active; AID 1920062, 2024; activation, % at 10 µM;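 active means activation at 10 µM reaching about 35% in either raw or pattern-adjusted values, limit read from the data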
TLR4 MyD88 comp = inhibitors of TLR4-MyD88 association in cells, primary screen, cell-based, HeLa CL3-4, BLA complementation, FRET ratio. HeLa CL3-4 TLR4/MyD88 BLA complementation. inhibition, % at 8.4 µM. 0.18% of 200,000 active. AID 861, 2007; in the data active means inhibition above about 25%;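 further: 0% = vehicle and 100% = reference inhibitor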
NOD2-RIPK2 inh = NOD2-RIPK2 binding disruptors in cells, primary screen, fluorescence, CHO cells, BLA complementation. CCF4 ratio. inhibition, % at 4.98 µM. 0.38% of 360,000 active; in the data active means inhibition above about 21%;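 further: 0% = vehicle only and 100% = reference blocker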
NOD2 RIPK2 conf = NOD2-RIPK2 binding disruptors, retest, confirmation, fluorescence, CHO cells, BLA complementation, triplicate; shares compounds with NOD2-RIPK2 inh; CCF4 FRET; inhibition, % at 4.98 µM; 70% of 1,200 active; AID 624370, 2012;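 active means mean inhibition across replicates above a set limit taken from the earlier primary screen, cut at about 21% in these data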;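 further: 0% = DMSO-only wells and the high end = clavulanate BLA-blocked wells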
BLA counter = hits BLA reporter in NOD2-RIPK2 inhibitor counterscreen; shares compounds with NOD2-RIPK2 inh; CHO BLA reporter, CCF4 FRET ratio; inhibition, % at 4.98 µM; 57% of 1,200 active; AID 624371;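 active means mean inhibition above the low-control mean inhibition plus three low-control SD, cut at about 11% in these data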;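 further: 0% = DMSO only wells and 100% = clavulanate high control wells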
* hit, by the source's call; · = no result given. Shown are actives, neighbours in structure and some others; about 1.2% of the full set was active somewhere.

SMILES | Neddylation inh | TLR9-MyD88 block | NPR1 activator | NPR2 activator | TLR4 MyD88 comp | NOD2-RIPK2 inh | NOD2 RIPK2 conf | BLA counter
CC1OC2CC(=O)OC2C2=C1C(=O)c1c(O)cccc1C2=O (configuration not stated) | 0 | · | 20 | 16 | · | 70* | 77* | -14
CNc1c2cccc(C)c2nc2c(C(=O)NCCN(C)C)cccc12 | 11 | 7 | -8 | -4 | · | 41* | 58* | 29*
CCCC(/C=C/c1ccc(OC(C)=O)cc1)=C1/c2ccccc2C(=O)N1c1ccccc1 | · | 13 | -2 | -9 | · | 25* | 20 | 28*
Nc1c(S(=O)(=O)c2ccccc2)csc1C(=O)O | 11 | -12 | 0 | 0 | 2 | 44* | -8 | -4
Cc1ccc(S(=O)(=O)N2CCCCC2)cc1NC(=O)Cn1ncc(Cl)c(Cl)c1=O | -458 | 20 | 3 | 6 | · | 44* | 45* | 12*
O=C(CCNS(=O)(=O)c1c(Cl)cccc1Cl)OCC(=O)c1ccccc1 | 2 | 0 | 2 | 2 | -4 | 67* | 7 | -3
COC(=O)[C@]12C[C@H](CC(=O)N3CCCC3)C(=O)N(CCC3=CCCCC3)C1=C[C@H](C(C)C)O[C@@H]2C1CC1 | · | · | 1 | 3 | · | · | · | ·
COc1ccc(-c2cc(-c3nnc(SCC(=O)N4CCOCC4)n3N)[nH]n2)cc1 | · | · | 0 | -2 | · | · | · | ·
CN(CCOC(=O)c1cccs1)C1CN(Cc2cn(Cc3ccccc3Cl)nn2)S(=O)(=O)C1 (configuration not stated) | · | · | 3 | 4 | · | · | · | ·
O=C(CN1CCN(S(=O)(=O)c2cc(C(F)(F)F)ccc2Cl)CC1)N1CCc2ccccc2C1 | -16 | 1 | -4 | 0 | · | 4 | · | ·
CC(C)(C)OC(=O)NCCCCCNC(=O)c1[nH]cnc1C(=O)N[C@@H](Cc1ccccc1)C(=O)OC(C)(C)C | 0 | 7 | · | · | · | 31* | 16 | -9
C=CCn1c(N2CCCC2)nc2c1c(=O)[nH]c(=O)n2C | -5 | -7 | 1 | 2 | 0 | -2 | · | ·
CCN(CC)C(=O)CC[C@@H]1CC[C@]2(CCCN(S(=O)(=O)c3ccccc3)C2)O1 | · | · | -8 | -2 | · | · | · | ·
CC1(C)Oc2ccc3ccc(=O)oc3c2/C(=C/N)C1=O | -9 | 4 | -3 | 6 | -2 | -9 | · | ·
CCCSc1nc2cc(C)c(C)cc2n1CC(O)CO (configuration not stated) | -1 | 4 | 1 | 1 | -2 | 2 | · | ·
O=[n+]1cc(-c2ccccc2)n([O-])c2c1CCCCC2 | 6 | 12 | 3 | -1 | 3 | 5 | · | ·
Cc1ccc(NC2=CC(=O)CC(C)(C)C2)cc1C | -1 | -1 | 3 | 5 | 2 | 1 | · | ·
Cc1cccc(C)c1NC(=O)c1nc(S(=O)(=O)Cc2ccccc2)ncc1Cl | 14 | 8 | -1 | 1 | · | 55* | 48* | 5
COc1ccc(OC)c(CN2C(=O)CN(S(C)(=O)=O)CC2(C)C(=O)Nc2c(C)cccc2C)c1 (configuration not stated) | 3 | · | 2 | -1 | · | -6 | · | ·
O=C(Nc1ccc2ccccc2c1)C(c1ccc(C(F)(F)F)cc1)n1c(=O)c(-c2cc3ccccc3[nH]2)nc2ccccc21 (configuration not stated) | · | · | 4 | 0 | · | 46* | 40* | 65*
CCCCCNC(=O)C(c1ccc(OC)cc1)n1c(=O)c(-c2cc3ccccc3[nH]2)nc2ccccc21 (configuration not stated) | · | · | 9 | 2 | · | 44* | 39* | 62*
Cc1ccc(S(=O)(=O)CCC(=O)c2cccc([N+](=O)[O-])c2)cc1 | -6 | -11 | 21 | 6 | · | 22* | 38* | 1
Cc1cc(Br)ccc1NC(=O)CNC(=O)Cn1ncc(Cl)c(Cl)c1=O | -312 | 5 | -28 | -3 | -3 | 25* | 36* | 4
O=C(Nc1cccc(O)c1)c1cc2nc(-c3ccccc3)cc(-c3ccccc3)n2n1 | · | 7 | 4 | -3 | -9 | 22* | 8 | 11*
CCCCCCN1C[C@H](O)[C@@H](n2cc(C3CC3)nn2)C[C@@H]1c1ccccc1 | -7 | -12 | -9 | -2 | · | -2 | · | ·
SMILES | Neddylation inh | TLR9-MyD88 block | NPR1 activator | NPR2 activator | TLR4 MyD88 comp | NOD2-RIPK2 inh | NOD2 RIPK2 conf | BLA counter
CCC(C(=O)Nc1ccccc1N1CCCC1)c1cccc(OC)c1 (configuration not stated) | · | · | -11 | -6 | · | · | · | ·
Cc1cccc(C)c1NC(=O)C(c1ccc(-c2ccccc2)cc1)n1c(=O)c(-c2cc3ccccc3[nH]2)nc2ccccc21 (configuration not stated) | · | · | 5 | 1 | · | 42* | 39* | 66*
CCOC(=O)C1=C(c2ccccc2)N=c2s/c(=C\c3ccco3)c(=O)n2C1c1cccs1 (configuration not stated) | -15 | 6 | -10 | -3 | 4 | -1 | · | ·
CCCOc1ccc(/C=C2/C(=O)ON=C2C)cc1OCC | 2 | -6 | 35 | 19 | · | -1 | · | ·
O=C(c1ccccc1)N1CCN(S(=O)(=O)c2ccccc2)CC1 | -5 | -9 | 1 | -2 | · | 31* | -7 | -3
COc1ccc(CN2CN3Cc4cc(F)ccc4C3CS2(=O)=O)cc1 (configuration not stated) | · | · | -3 | -3 | · | · | · | ·
Cc1ccc(-c2cc(-c3ccccc3)nc(Cl)n2)cc1 | -1 | 4 | -1 | -6 | 12 | -1 | · | ·
Cc1ccc(C(=O)c2c(C)oc3c2C(=O)C(=O)c2ccccc2-3)cc1 | -35 | 13 | · | · | -16 | 24* | 24* | 3
Cc1cc(NC(=O)CCN2C(=O)/C(=C/c3ccccc3Cl)SC2=S)no1 | -3 | 0 | -2 | -3 | -13 | 34* | -10 | -2
O=c1oc(-c2ccccc2)cc2ccccc12 | 36 | · | -1 | -9 | · | -12 | · | ·
Cc1cc(C)c2sc(N(CCCN(C)C)C(=O)c3ccc(S(=O)(=O)N4CCc5ccccc5C4)cc3)nc2c1 | 10 | 14 | · | · | · | 24* | 30* | 17*
N#CN1CCC(NS(=O)(=O)c2cccc(C(F)(F)F)c2)CC1 | · | · | 3 | -6 | · | · | · | ·
